Measured values from the supplement of paper PMC8728848.
About 410 targets per protein were measured; listed, in parts, are those with the strongest signals and a random draw of the rest.

Tests used:
Assay in all cases: glycan array binding signal (z-score within array); higher = stronger binding
Details in all cases: glycan notation: IUPAC condensed, linker removed
[1] = biological target: Fuc(a1-2)Gal(b1-3)GalNAc(b1-3)Gal(a1-4)Gal(b1-4)Glc
In short: (§1)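 Glycan array data came from 3228 arrays in the Consortium for Functional Glycomics database, and only arrays with an available protein sequence were kept. Glycan names were put into IUPAC-condensed notation, and columns mapping to the same glycan were averaged. The binding signal is a within-array Z-score, averaged across arrays of one protein sequence run at different concentrations or buffers and across linkers. A negative Z-score can be read as non-binding.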

[2] = biological target: Fuc(a1-2)Gal(b1-3)GlcNAc(b1-3)[Neu5Ac(a2-6)Gal(b1-4)GlcNAc(b1-6)]Gal(b1-4)Glc
In short: as §1

[3] = biological target: Fuc(a1-2)Gal(b1-3)GlcNAc6S
In short: as §1

[4] = biological target: Fuc(a1-2)Gal(b1-3)[Fuc(a1-4)]GlcNAc(b1-2)Man(a1-3)[Fuc(a1-2)Gal(b1-3)[Fuc(a1-4)]GlcNAc(b1-2)Man(a1-6)]Man(b1-4)GlcNAc(b1-4)[Fuc(a1-6)]GlcNAc(b1-4)[Fuc(a1-6)]GlcNAc
In short: as §1

Fuc(a1-2)Gal(b1-4)GlcNAc = biological target: Fuc(a1-2)Gal(b1-4)GlcNAc
In short: as §1

[5] = biological target: Fuc(a1-2)Gal(b1-4)GlcNAc(b1-3)Gal(b1-4)GlcNAc(b1-2)Man(a1-3)[Fuc(a1-2)Gal(b1-4)GlcNAc(b1-3)Gal(b1-4)GlcNAc(b1-2)Man(a1-6)]Man(b1-4)GlcNAc(b1-4)GlcNAc
In short: as §1

[6] = biological target: Fuc(a1-2)Gal(b1-4)GlcNAc(b1-3)Gal(b1-4)GlcNAc(b1-3)Gal(b1-4)GlcNAc
In short: as §1

[7] = biological target: Fuc(a1-2)Gal(b1-4)[Fuc(a1-3)]GlcNAc
In short: as §1

[8] = biological target: Fuc(a1-2)Gal(b1-4)[Fuc(a1-3)]GlcNAc(b1-3)GalNAc
In short: as §1

[9] = biological target: Fuc(a1-2)[Gal(a1-4)]Gal(b1-4)GlcNAc
In short: as §1

[10] = biological target: Fuc(a1-2)[GalNAc(a1-3)]Gal(b1-3)GalNAc(a1-3)[Fuc(a1-2)]Gal(b1-4)GlcNAc
In short: as §1

[11] = biological target: Fuc(a1-2)[GalNAc(a1-3)]Gal(b1-3)GalNAc(b1-3)Gal(a1-4)Gal(b1-4)Glc
In short: as §1

[12] = biological target: Fuc(a1-2)[GalNAc(a1-3)]Gal(b1-4)GlcNAc(b1-2)Man(a1-3)[Fuc(a1-2)[GalNAc(a1-3)]Gal(b1-4)GlcNAc(b1-2)Man(a1-6)]Man(b1-4)GlcNAc(b1-4)GlcNAc
In short: as §1

[13] = biological target: Fuc(a1-2)[GalNAc(a1-3)]Gal(b1-4)GlcNAc(b1-3)[Fuc(a1-2)[GalNAc(a1-3)]Gal(b1-4)GlcNAc(b1-6)]GalNAc
In short: as §1

[14] = biological target: Gal(a1-3)Gal(b1-3)GlcNAc(b1-2)Man(a1-3)[Gal(a1-3)Gal(b1-3)GlcNAc(b1-2)Man(a1-6)]Man(b1-4)GlcNAc(b1-4)GlcNAc
In short: as §1

[15] = biological target: Gal(a1-3)Gal(b1-4)GlcNAc(b1-2)Man
In short: as §1

[16] = biological target: Gal(a1-3)Gal(b1-4)GlcNAc(b1-3)GalNAc
In short: as §1

[17] = biological target: Gal(a1-3)[Gal(a1-4)]Gal(b1-4)GlcNAc
In short: as §1

[18] = biological target: Gal(b1-3)GalNAc(a1-3)[Fuc(a1-2)]Gal(b1-4)Glc
In short: as §1

[19] = biological target: Gal(b1-3)GalNAc(b1-3)Gal(a1-4)Gal(b1-4)Glc
In short: as §1

Gal(b1-3)GlcNAc(b1-2)Man = biological target: Gal(b1-3)GlcNAc(b1-2)Man
In short: as §1

[20] = biological target: Gal(b1-3)GlcNAc(b1-2)[Gal(b1-3)GlcNAc(b1-6)]Man(a1-6)[Gal(b1-3)GlcNAc(b1-2)Man(a1-3)]Man(b1-4)GlcNAc(b1-4)GlcNAc
In short: as §1

[21] = biological target: Gal(b1-3)GlcNAc(b1-6)Gal(b1-4)GlcNAc
In short: as §1

[22] = biological target: Gal(b1-3)[Neu5Ac(b2-6)]GalNAc
In short: as §1

[23] = biological target: Gal(b1-4)GlcNAc(b1-2)Man(a1-3)Man(b1-4)GlcNAc(b1-4)GlcNAc
In short: as §1

[24] = biological target: Gal(b1-4)GlcNAc(b1-2)Man(a1-3)[GlcNAc(b1-2)Man(a1-6)]Man(b1-4)GlcNAc(b1-4)GlcNAc
In short: as §1

[25] = biological target: Gal(b1-4)GlcNAc(b1-2)Man(a1-6)[Man(a1-3)]Man(b1-4)GlcNAc(b1-4)GlcNAc
In short: as §1

[26] = biological target: Gal(b1-4)GlcNAc(b1-2)[Gal(b1-4)GlcNAc(b1-6)]Man(a1-6)[GlcNAc(b1-4)][Gal(b1-4)GlcNAc(b1-2)Man(a1-3)]Man(b1-4)GlcNAc(b1-4)GlcNAc
In short: as §1

[27] = biological target: Gal(b1-4)GlcNAc(b1-3)Gal(b1-4)Glc
In short: as §1

[28] = biological target: Gal(b1-4)GlcNAc(b1-3)Gal(b1-4)GlcNAc
In short: as §1

[29] = biological target: Gal(b1-4)GlcNAc(b1-3)Gal(b1-4)GlcNAc(b1-2)Man(a1-3)[Gal(b1-4)GlcNAc(b1-3)Gal(b1-4)GlcNAc(b1-2)Man(a1-6)]Man(b1-4)GlcNAc(b1-4)GlcNAc
In short: as §1

[30] = biological target: Gal(b1-4)GlcNAc(b1-3)Gal(b1-4)GlcNAc(b1-2)[Gal(b1-4)GlcNAc(b1-3)Gal(b1-4)GlcNAc(b1-6)]Man(a1-6)[Gal(b1-4)GlcNAc(b1-3)Gal(b1-4)GlcNAc(b1-2)Man(a1-3)]Man(b1-4)GlcNAc(b1-4)[Fuc(a1-6)]GlcNAc
In short: as §1

[31] = biological target: Gal(b1-4)GlcNAc(b1-3)Gal(b1-4)GlcNAc(b1-3)Gal(b1-4)GlcNAc(b1-3)Gal(b1-4)GlcNAc(b1-3)Gal(b1-4)GlcNAc(b1-2)Man(a1-3)[Gal(b1-4)GlcNAc(b1-3)Gal(b1-4)GlcNAc(b1-3)Gal(b1-4)GlcNAc(b1-3)Gal(b1-4)GlcNAc(b1-3)Gal(b1-4)GlcNAc(b1-2)Man(a1-6)]Man(b1-4)GlcNAc(b1-4)GlcNAc
In short: as §1

B1: SBD-G4S3-Fc (protein)
chain: MASIPSSASVQLDSYNYDGSTFSGKIYVKNIAYSKKVTVVYADGSDNWNNNGNIIAASFSGPISGSNYEYWTFSASVKGIKEFYIKYEVSGKTYYDNNNSANYQVSTGGGGSGGGGSGGGGSEFVPRDCGCKPCICTVPEVSSVFIFPPKPKDVLTITLTPKVTCVVVDISKDDPEVQFSWFVDDVEVHTAQTQPREEQFNSTFRSVSELPIMHQDWLNGKEFKCRVNSAAFPAPIEKTISKTKGRPKAPQVYTIPPPKEQMAKDKVSLTCMITDFFPEDITVEWQWNGQPAENYKNTQPIMDTDGSYFVYSKLNVQKSNWEAGNTFTCSVLHEGLHNHHTEKSLSHSPGAA
For B1, the “glycan array binding signal (z-score)” value [1] was -0.249, the “glycan array binding signal (z-score)” value [2] was -0.478 and the “glycan array binding signal (z-score)” value [3] was -0.371. The “glycan array binding signal (z-score)” value [4] was 0.339, the “glycan array binding signal (z-score)” value (Fuc(a1-2)Gal(b1-4)GlcNAc) was -0.284 and the “glycan array binding signal (z-score)” value [5] was 1.23. The “glycan array binding signal (z-score)” value [6] was -0.034, the “glycan array binding signal (z-score)” value [7] was 0.134 and the “glycan array binding signal (z-score)” value [8] was 0.32. For the same binder, the “glycan array binding signal (z-score)” value [9] was -0.203, the “glycan array binding signal (z-score)” value [10] was 5.6 and the “glycan array binding signal (z-score)” value [11] was 0.07. For the same binder, the “glycan array binding signal (z-score)” value [12] was 0.007, the “glycan array binding signal (z-score)” value [13] was -0.2 and the “glycan array binding signal (z-score)” value [14] was 1.16. For the same binder, the “glycan array binding signal (z-score)” value [15] was -0.234, the “glycan array binding signal (z-score)” value [16] was 0.357 and the “glycan array binding signal (z-score)” value [17] was 1.33. For the same binder, the “glycan array binding signal (z-score)” value [18] was -0.267, the “glycan array binding signal (z-score)” value [19] was 0.103 and the “glycan array binding signal (z-score)” value (Gal(b1-3)GlcNAc(b1-2)Man) was -0.388. For the same binder, the “glycan array binding signal (z-score)” value [20] was -0.089, the “glycan array binding signal (z-score)” value [21] was -0.401 and the “glycan array binding signal (z-score)” value [22] was -0.146. For the same binder, the “glycan array binding signal (z-score)” value [23] was 0.225, the “glycan array binding signal (z-score)” value [24] was -0.37 and the “glycan array binding signal (z-score)” value [25] was 0.054. For the same binder, the “glycan array binding signal (z-score)” value [26] was 0.227, the “glycan array binding signal (z-score)” value [27] was -0.301 and the “glycan array binding signal (z-score)” value [28] was -0.054. For the same binder, the “glycan array binding signal (z-score)” value [29] was 8.04, the “glycan array binding signal (z-score)” value [30] was 0.249 and the “glycan array binding signal (z-score)” value [31] was 1.16.
